Only some compounds are listed: those with a hit (about 1.4% of all), similar ones and a draw of the others.
p53 reactivator: restores transcriptional activity of mutant p53. H1299 p53-A138V BP100-luciferase reporter, luminescence, 24 h. Potency, µM (doses to about 92.2 µM), for the others: top-dose activity change, positive = activation, actives largely listed as activators. actives 0.063% (n = 320,000). AID 504706; further: potency means the concentration at half of the fitted maximal effect; % of control where 0% means no effect; nearly all actives have a fitted effect of over 45% in size
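p53-null H1299 cells stably carrying temperature-sensitive p53-A138V and a BP100-luciferase reporter were pinned with compounds (4-point, 1:5 series) and held 24 hrs at 37 deg C. Luminescence was read 10 min after detection reagent.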
CCT chaperon mod: cytosolic chaperonin activity modulation; purified chaperonin ATPase assay, HTRF ADP detection, 30 min; activity change, % (no concentration beside the values), hits read low; actives 0.3% (n = 360,000); in the data active means activity change below about -30%; further: on the % scale 0 is the no-effect control and ±100 the full control effect
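ATPase activity: ADP formed was measured by HTRF Transcreener (665/615 nm ratio) after 30 min at 37 deg C with 10 uM ATP. Compounds screened at one 76 uM concentration against 40 or 20 nM TRiC in Tris pH 7.4/KCl/MgCl2/DTT buffer.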
ASM inhibitor: blocks human secretory acid sphingomyelinase; P17405; placental ASM, HMU-PC fluorogenic substrate, 60 min; Potency, µM (titrated, usually from 57.5 µM), for the others: top-dose activity change, negative = inhibition, hits mostly inhibitors; actives 0.006% (n = 340,000); AID 504937; further: potency means the concentration at half of the fitted maximal effect
Target sequence (P17405 47-631 limits assumed): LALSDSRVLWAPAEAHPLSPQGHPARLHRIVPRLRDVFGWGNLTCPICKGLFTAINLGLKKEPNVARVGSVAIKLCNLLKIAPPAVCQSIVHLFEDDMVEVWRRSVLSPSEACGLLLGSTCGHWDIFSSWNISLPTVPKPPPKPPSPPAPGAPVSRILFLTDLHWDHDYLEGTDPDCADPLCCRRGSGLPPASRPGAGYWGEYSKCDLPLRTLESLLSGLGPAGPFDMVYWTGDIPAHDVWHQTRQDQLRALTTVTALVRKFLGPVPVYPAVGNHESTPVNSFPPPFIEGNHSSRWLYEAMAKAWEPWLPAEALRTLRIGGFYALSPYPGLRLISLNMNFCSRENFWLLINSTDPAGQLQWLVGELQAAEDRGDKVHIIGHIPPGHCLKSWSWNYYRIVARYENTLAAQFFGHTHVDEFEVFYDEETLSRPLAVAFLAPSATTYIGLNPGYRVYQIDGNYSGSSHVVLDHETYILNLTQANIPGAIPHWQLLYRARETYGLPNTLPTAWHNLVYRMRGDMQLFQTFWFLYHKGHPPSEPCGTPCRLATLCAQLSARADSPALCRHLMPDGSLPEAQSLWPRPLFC
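Human placenta-derived ASM preincubated with compound 10 min at room temperature, then reacted with 9 uM (final) fluorogenic HMU-PC substrate for 60 min at 37 C. Stop solution raises pH to 10; fluorescence read at Ex 386/Em 447 nm.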
Mm-Cpn inhibitor: blocks the Methanococcus maripaludis chaperonin Mm-Cpn. purified Mm-Cpn ATPase, ADP Transcreener TR-FRET. Potency, µM (series often up to 76.9 µM), inactives show at the highest dose activity, negative = inhibition, hits mostly inhibitors. AID 504842. actives 0.031% (n = 330,000); further: potency means the concentration at half of the fitted maximal effect; on the % scale 0 is the no-effect control and ±100 the full control effect; nearly all actives have a fitted effect of over 80% in size
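TR-FRET (320 nm excitation; 590 and 665 nm emission) reports ADP made from 10 uM ATP by 25 nM enzyme; compounds were preincubated 10 min, reaction run 30 min, both at 37°C.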
PINK1 expr mod: modulators of PINK1 expression; PINK1 immunofluorescence, high-content cytometry, 24 h; Potency, µM (titrated, usually from 76.6 µM), inactives show at the top dose activation (PINK1 increase), usual class: activators; actives 0.2% (n = 410,000); active means well fitted activation curve with a large enough effect; inconclusive means small, poorly fitted or top-dose-only effect; cell line not stated here; further: potency means the concentration at half of the fitted maximal effect; % of control where 0% means no effect; nearly all actives have a fitted effect of over 65% in size
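PINK1 protein, normally rapidly degraded, was detected by immunofluorescence after 24 hour compound treatment of a stable cell line. Titration data (5 concentrations) came from laser-scanning cytometry, with CCCP-treated wells as controls.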
ALOX12 inh: ALOX12 (human) lipoxygenase inhibition; Potency, µM (titrated, usually from 108 µM), without a hit: top-dose activity change, negative = inhibition, hits mostly inhibitors; actives 1.1% (n = 580,000); P18054; purified 12hLO, xylenol orange hydroperoxide absorbance; further: potency means the concentration at half of the fitted maximal effect; on the % scale 0 is the no-effect control and ±100 the full control effect
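Hydroperoxide product was detected by ferrous iron/xylenol orange as the 573 to 405 nm absorbance ratio. Arachidonic acid at 40 uM (final) was turned over for 30 min at room temperature by 150 nM human 12hLO, pH 7.0 Hepes buffer, after 15 min compound preincubation.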
* = called active by the depositor; i = inactive; ? = inconclusive; . = no result shown; ! = a repeat was not active; [ ] = another dose, or the depositor's remark. Unless noted, the call rests on the fitted dose curve; in most records, active means well fitted curve in the direction sought with a large enough effect; inconclusive means small, poorly fitted or top-dose-only effect, or another doubt; inactive means no such curve, though single readings can be large; an effect the other way counts as inactive or inconclusive.

SMILES	p53 reactivator	CCT chaperon mod	ASM inhibitor	Mm-Cpn inhibitor	PINK1 expr mod	ALOX12 inh
COc1ccc(CCNC(=O)/C(=N/O)c2ccccc2)cc1OC	.	.	.	.	.	-25%
COc1cc(N=Nc2cccc(S(N)(=O)=O)c2)c2ccccc2c1N	-7%	2	?	-7%	0%	6.3µM*
O=C(COc1ccccc1)Nc1nc(-c2ccc(S(=O)(=O)N3CCOCC3)cc2)cs1	-15%	-1	-3%	?	3%	-8%
COCCN1C[C@H]2CN(Cc3ccc(C(=O)O)cc3)CCN2C1=O	.	.	.	.	.	28µM*
CC(=O)Oc1cc2c(=O)c3ccccc3sc2cc1C	.	.	.	.	.	-6%
CC1(c2ccccc2)N(Cc2ccc(O)cc2)C(=O)OC12CCN(Cc1c[nH]c3ccccc13)CC2 (configuration not stated)	.	.	.	.	.	45µM*
FC(F)(F)c1ccccc1-c1cncnc1NCc1cccnc1	.	.	.	.	0%	-28%
Cc1ccc(-c2cc(C(=O)NCc3ccco3)c3ccccc3n2)s1	27%	-1	495%	-5%	11%	25µM*!
CC(=O)Nc1ccc(NC(=O)c2cc(-c3ccco3)nc3ccccc23)cc1	.	.	.	.	.	11µM*
O=C(NC(=S)NC1CCCc2ccccc21)c1ccc(F)cc1 (configuration not stated)	3%	0	-4%	-20%	6%	18µM*
Cc1cccc(OCCCCn2c(C3CC(=O)N(c4ccc(C)cc4C)C3)nc3ccccc32)c1 (configuration not stated)	.	.	.	.	2%	18µM*
Cc1ccc(C2C3CN(C(C)C)CC=C3C(C#N)=C(N)C2(C#N)C#N)cc1 (configuration not stated)	-5%	-1	i	-1%	25µM*	0%
N#Cc1c(SCC(=O)Nc2nc3ccc(Br)cc3s2)sc2c(O)cc(=O)[nH]c12	13%	0	-14%	-8%	1%	16µM*
CC(C)/C=C1\CC/C(=C\c2ccc(N(C)C)cc2)C1=O	?	0	0%	2%	17%	-17%
O=C(N/N=C1\CCCCc2ccccc21)c1ccccn1	14%	-2	4%	2%	-1%	-3%
Cc1cc2ccccn2c1C(=O)c1ccncc1	-5%	-3	-6%	-1%	.	0%
S=C(NCCSc1ccc(Cl)cc1)Nc1ccc(Nc2ccccc2)cc1	.	.	.	.	.	35µM*
Clc1ccc(-c2cnc([C@@H]3COCCN3Cc3cnc[nH]3)[nH]2)cc1	.	.	.	.	.	40%[176 µM]
CC(Oc1ccc(F)cc1)C(=O)Nc1ccc(N2CCN(C)CC2)nc1 (configuration not stated)	.	.	.	.	.	4%
CN1CCN(c2ncc3nc(-c4cn(C)c5ccccc45)c(=O)n(-c4ccccc4)c3n2)CC1	.	.	.	.	1%	6.3µM*
CCCn1nc(C(=O)NCC)c2ccccc2c1=O	.	.	.	.	.	5%
O=C1Nc2ccccc2/C1=N\N=C\c1ccc(O)c(O)c1	2%	-22	-13%	-2%	-3%	?
COCC(C)N=C1NN=C(c2cc(C)n(Cc3ccccc3Cl)c2C)CS1 (configuration not stated)	3%	-1	0%	1%	35µM*	?
CC1(C)CC(=O)C2=C(C1)N(Cc1ccccc1)C(C1CCCCC1)=NC2(C(F)(F)F)C(F)(F)F	.	.	.	.	.	-10%
Cc1cccc(-c2n[nH]c(=S)n2Cc2ccccc2)c1	7%	-1	-4%	-12%	1%	?
SMILES	p53 reactivator	CCT chaperon mod	ASM inhibitor	Mm-Cpn inhibitor	PINK1 expr mod	ALOX12 inh
Cc1ccc(S(=O)(=O)c2cc(Nc3ccccc3)ccc2O)cc1	4%	-1	3%	1%	2%	?
CC1CCc2sc(C(=O)OCC(=O)c3ccc4c(c3)OCCO4)cc2C1 (configuration not stated)	.	.	.	.	.	7%
NCc1ccc(-c2ccc(O)cc2)cc1	.	.	.	.	.	-29%
CC(NC(=O)/C(C#N)=C\c1ccc(C(C)(C)C)cc1)c1ccccc1 (configuration not stated)	.	.	.	.	.	16%
Cc1ccc(C(CNC(=O)CCc2nc(-c3cccnc3)no2)N(C)C)cc1 (configuration not stated)	.	.	.	.	.	-11%
FC(F)(F)c1cnc2c(c1)[nH]c(=S)n2-c1ccc(Cl)cc1	-2%	0	-1%	-3%	40µM*	4%

Screening results: PubChem, National Center for Advancing Translational Sciences (NCATS)
